Entries with a potency or affinity are not part of this list. Active and inactive are the calls of the source. The rule behind the calls is not given here.

The nature of the test: Vero cell cytotoxicity, dose response, cytotoxicity control for M. tuberculosis growth inhibitor project, Vero cells, purified and synthesized compounds, set 5 (AID 504909). The note with it: series mostly up to 100 µM; viability: at the top concentration.
For the compound `NNC(=O)c1ccncc1`, the “viability” value is 107% (inactive).

Turning to `Cc1cc(=O)[nH]c(=S)[nH]1`, the “viability” value was 104% (inactive).

Consider `O=c1[nH]c(=S)[nH]c2ccccc12`, for which the “viability” value was 81.5% (inactive).

Regarding `O=C(CSc1ncccn1)NC1CCCCC1`, the “viability” value was 96.3% (inactive).

Consider `Cc1nc(SCC(=O)N(C)c2ccccc2)[nH]c(=O)c1C`, for which the “viability” value was 95.4% (inactive).

For the compound `Cc1cc(=O)[nH]c(SCC(=O)NC2CCCCC2)n1`, the “viability” value is 100% (inactive).

Regarding `COC(=O)C(C)Oc1ccc(Cc2ncc(C(F)(F)F)cc2Cl)cc1` (stereo unspecified), the “viability” value is 85.8% (inactive).

Turning to `NC[C@H]1O[C@H](O[C@H]2[C@H](O)[C@@H](O[C@H]3O[C@H](CO)[C@@H](O)[C@H](N)[C@H]3O)[C@H](N)C[C@@H]2N)[C@H](O)[C@@H](O)[C@@H]1O`, the “viability” value was 110% (inactive).

Regarding `COC(=O)c1ccc(CNc2c(N3CCCC3)c(=O)c2=O)cc1`, the “viability” value is 102% (inactive).

On to `O=C(CSc1nc2c(c(=O)[nH]1)CCC2)NC1CCCCC1`, for which the “viability” value was 96.3% (inactive).

In the case of `O=C(CSc1nc2ccccc2c(=O)[nH]1)N1CCOCC1`, the “viability” value is 99.1% (inactive).

In the case of `COc1cccc(NC(=O)CSc2nc3c(c(=O)[nH]2)CCC3)c1`, the “viability” value is 93.6% (inactive).

In the case of `Cc1cnc(SCC(=O)NC2CCCCC2)[nH]c1=O`, the “viability” value was 97.2% (inactive).

For the compound `CCOC(=O)CSc1nc(C)c(C)c(=O)[nH]1`, the “viability” value was 98.6% (inactive).

`CN1CCC(NC(=O)CSc2nc3ccccc3c(=O)[nH]2)CC1`: the “viability” value was 102% (inactive).

In the case of `Cc1nc(SCC(N)=O)[nH]c(=O)c1C`, the “viability” value was 102% (inactive).

As for `O=C(CSc1nc2ccccc2c(=O)[nH]1)NC1CCCC1`, the “viability” value was 95.4% (inactive).

For `CCCc1cc(C(N)=S)ccn1`, the “viability” value was 89.3% (inactive).

Regarding `CC(C)CCNC(=O)CSc1nc2c(c(=O)[nH]1)CCC2`, the “viability” value is 88.5% (inactive).

With `Cc1nc(SCC(=O)NC2CCCC2)[nH]c(=O)c1C`, the “viability” value was 91.4% (inactive).

Consider `CN(C)C(=O)CSc1nc2ccccc2c(=O)[nH]1`, for which the “viability” value is 88.3% (inactive).

The term viability denotes a read-out of living cells in per cent, often relative to untreated cells.
